# This is one part of a sample in which hits are shown more often than they occur.
# Dicer inh = inhibitors of Dicer pre-microRNA processing, primary screen, biochemical, cat-ELCCA, chemiluminescence | z-score at 25 µM | AID 1347074, 2019 | cat-ELCCA pre-miR-21 Dicer processing; stronger effect = higher value | 47,000 compounds, 6% hits | Endoribonuclease Dicer (Homo sapiens), Q9UPY3; in the data active = z-score above about 3, passing the limit was not always enough;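 note: plate controls were vehicle for no effect and no enzyme for full effect; higher signal means more uncleaved substrate so more Dicer inhibition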
# Active calls of the source: *.
SMILES,Dicer inh
CC1=Nn2c(nc3sc(-c4ccccc4)cc3c2=O)SC1,-1.28
c1ccc2c(c1)CC/C2=N\NC1=NCCN1,-0.03
CCC(=O)Nc1sc(C(=O)OC)c(C)c1C(=O)OC,-0.34
O=S(=O)(Nc1ccc(C(F)(F)F)cc1Cl)c1ccc(Br)s1,0.19
CC(C)Cc1n(CC(=O)c2ccccc2)c2ccccc2[n+]1C,-0.18
CCCOC(=O)C1=C(C)NC2=C(C(=O)CC(c3ccccc3)C2)C1c1cc2c(cc1Cl)OCO2 (centres undefined),2.67
Cc1cccc(N=C(NO)c2ccccc2)c1,-3.79
COc1ccc(C2NC(c3ccc(OC)cc3)C(C)C(=O)C2C)cc1 (centres undefined),-0.54
CCOC(=O)/C(C#N)=C/N=C(N/N=C(\C)c1ccc(Cl)c(Cl)c1)SC,-0.18
COc1c(Cl)cc(Cl)c(OC)c1C(=O)NC(=O)Nc1c(C)cc(Br)cc1C,-1.93
O=C(Nc1cccc2cccnc12)C(Cl)(Cl)Cl,-0.2
CC12C=CC(O1)C1C(=O)N(c3ccc(N4CCOCC4)cc3)C(=O)C12 (centres undefined),-0.66
COc1ccc(C2/C(=C(\O)c3ccc(F)cc3)C(=O)C(=O)N2c2nnc(C)s2)cc1OC (centres undefined),1.7
Cc1[nH]nc(N/N=C/c2ccccc2)c1C(=O)O,0.29
CCCOC(=O)C1=C(C)NC2=C(C(=O)CC(c3ccccc3)C2)C1c1ccc(C)cc1 (centres undefined),1.12
FC(F)(F)c1ccc(-c2noc(-c3cnn(-c4ccccc4)c3C(F)(F)F)n2)cc1,-1.17
O=C(O)c1ccccc1C(=O)Nc1ncccc1OCc1ccc(Cl)c(Cl)c1,-0.62
CCOC(=O)CSc1nc(N2CCOCC2)c2c(c1C#N)CCCC2,-0.54
CCCC1=C(C(=O)OCC)C(c2ccccc2F)n2c(nc3ccccc32)N1 (centres undefined),0.12
Cn1c(=O)n(CC(=O)O)c2ccccc21,3.57*
CC(=O)c1ccc(C#N)c(SCC(=O)c2ccccc2)n1,0.91
O=C(COc1ccc(F)cc1)N(Cc1cccs1)C1CCS(=O)(=O)C1 (centres undefined),1.37
COc1cccc(N2CCc3c(C)nc4ccc(Cl)cc4c32)c1,1.63
CCOc1cc(C2C(C(=O)c3cc4ccccc4o3)=C(O)C(=O)N2CCN(C)C)ccc1O (centres undefined),-0.47
CCN(CC)c1ccc(CNc2nc3ccccc3n2C(C)C)cc1,0.35
SMILES,Dicer inh
CCCc1[nH]nc2c1C1(CCN(C(=O)OCC)CC1)C(C#N)=C(N)O2,-1.46
O=C(NCCCn1ccnc1)c1cc2n(n1)C(C(F)(F)F)CC(c1ccc(Cl)cc1)N2 (centres undefined),0.68
O=C(O)COc1ccc2oc3c(c2c1)CCCC3,0.97
CCCN(CCC)C(=O)C1Sc2nnc(C)n2NC1c1ccc(Cl)cc1 (centres undefined),-0.49
C=CCOc1ccc(C2/C(=C(\O)c3ccc(OC)cc3)C(=O)C(=O)N2Cc2cccnc2)cc1 (centres undefined),0.76
COc1ccc(C2C(C(=O)c3cccs3)=C(O)C(=O)N2c2nncs2)cc1 (centres undefined),-1.18
CCN1C(=O)C2(/C(=C(/O)c3ccc(C)c(F)c3)C(=O)C(=O)N2CC2CCCO2)c2ccccc21 (centres undefined),-1.99
CCCCCOC(=O)CCSc1n[nH]c(=O)[nH]c1=O,-0.19
O=C(O)c1ccc2nc(-c3ccc(O)cc3)sc2c1,4.49*
CC(C)(C)NC(=S)N/N=C/c1coc2c(Cl)cc(Cl)cc2c1=O,4.85*
CCCN1C(=O)C2(/C(=C(/O)c3ccc(OC)cc3)C(=O)C(=O)N2CCCOC)c2ccccc21 (centres undefined),3.11*
Cc1cc(=O)[nH]c(SCC(=O)N(c2ccccc2)c2ccccc2)n1,1.3
CCOc1ccc(C2c3c(oc4ccccc4c3=O)C(=O)N2Cc2ccc3c(c2)OCO3)cc1OC (centres undefined),1.41
Cc1oc(C(C)(C)C)cc1C(=O)Nc1ccc(N(C)C)cc1,2.96
COC(=O)c1scc(S(=O)(=O)c2ccc(Cl)cc2)c1N,-0.79
CCc1ccccc1NCN1C(=O)c2ccccc2C1=O,3.43*
COc1cc2nc(C(C)(C)C)oc(=O)c2cc1OC,4.12*
Cc1ccc(-c2n[nH]c(=S)o2)cc1,4.84*
COc1nc2ccccc2nc1CCC(=O)O,3.79*
N#Cc1cnn(-c2ccccc2)c1-n1cccc1,-0.14
COc1cccc2c1OC(c1ccncc1)N1N=C(c3cc(C)ccc3O)CC21 (centres undefined),2.54
O=C(c1cccs1)c1cn(CCOc2ccc(F)cc2)c2ccccc12,3.46*
Cn1c(=O)c2c3nc4ccc([N+](=O)[O-])cc4cc3c(=O)n(-c3ccccc3)c2n(C)c1=O,0.59
O=C(CSc1nc2ccccc2nc1N1CCOCC1)Nc1ccccc1F,1.72
CCCCOC(=O)CCc1nc2ccccc2[nH]c1=O,0.6
SMILES,Dicer inh
CC(C)(C)c1cc(C(=O)O)nn1-c1ccccc1,0.69
CCOC(=O)C(=CNc1nc(-c2cc(C#N)c(=O)[nH]c2C)cs1)C(=O)OCC,-0.22
Cc1cc2nccc(-c3ccc(Cl)cc3)n2n1,1.39
CCCCCCNC(=O)NC(Cc1ccccc1)C(=O)OCC (centres undefined),-0.79
Cn1cccc1CNCCc1ccc(S(N)(=O)=O)cc1,2.31
CCOC(=O)C1CCN(c2ccccc2CN(Cc2ccccc2)S(=O)(=O)c2ccc(Cl)cc2)CC1,-1.15
COC(=O)c1sc(N2CCCCC2)c(C#N)c1N,28.8*
Cc1cc(Cl)ccc1NC(=S)N(C)N,1.27
CN(C)S(=O)(=O)N(CC(=O)Nc1ccccc1Sc1ccccc1)c1ccccc1,-1.68
O=C1NC(c2ccccc2Cl)Nc2sc3c(c21)CCCC3 (centres undefined),5.91*
Cc1ccc(-c2nn(CCO)c(=O)c3ccccc23)cc1C,1.72
CCC(C)OC(=O)C(C)Oc1ccc2c(=O)c(Oc3ccccc3Cl)coc2c1 (centres undefined),-0.01
CCOC(=O)C1=NN(c2ccc(OC)cc2)C2C(=O)N(c3ccccc3)C(=O)C12 (centres undefined),4.69*
CCOC(=O)c1sc(-c2ccccc2)nc1OC,1.72
CN(C)c1ccc(C2CC(=O)C=C(NC3Cc4ccccc4C3)C2)cc1 (centres undefined),4.63*
COC(=O)c1c(C)n(S(=O)(=O)c2cccs2)c2ccc(NS(=O)(=O)c3cccs3)cc12,2.09
CCOC(=O)c1c(N=Cc2ccccc2Cl)n[nH]c1C,-2.53
O=C(Oc1ccc2c(=O)c(-c3ccccc3Cl)coc2c1)c1cccs1,0.61
O=C(NCC1CCCO1)C1CC(c2cccc(Br)c2)=NO1 (centres undefined),-0.95
CCc1cc2c(cc1C(=O)CC1(O)C(=O)Nc3ccc(Br)cc31)C(C)(C)CCC2(C)C (centres undefined),2.22
O=C1NC(c2ccccc2OCc2ccccc2)Nc2sc3c(c21)CCCC3 (centres undefined),4.34
Cc1cc(Cl)ccc1NC(c1ccccn1)c1ccc2cccnc2c1O (centres undefined),9.11*
COC(=O)Cc1ccc(N2C(=O)c3cccnc3C2=O)cc1,-2.28
CN(/N=C1\CCCc2occ(C(=O)O)c21)c1ncc(Cl)cc1C(F)(F)F,0.7
CCOC(=O)c1sc(NC(=O)c2sc3ccccc3c2Cl)nc1C,-0.51
Oc1c(C(c2ccc(F)cc2)N2CCCCC2)ccc2cccnc12 (centres undefined),3.71*
CC1(C)Cc2c(c(N3CCOCC3)nc3sc(C(=O)Nc4ccccc4)c(N)c23)CO1,2.29
N=C(c1ccc(Cl)cc1)c1cc2ccccc2cn1,-0.9
Cc1cc(NS(=O)(=O)c2ccc(NC(=O)CSCC(=O)O)cc2)no1,-0.46
CCOC(=O)c1sc(SCc2c(Cl)cccc2Cl)c2c1CC(C)(C)CC2=O,-2.87

# From PubChem
